For eleven molecules, Percent Effect results are on record in ChEMBL document CHEMBL3988442, “University of Dundee, Small-Polar-MMV Screening Library” (2021).

Holding throughout (set-up): scale not given: direction of the effect not stated beside the values
The target of assay [1] is Protein translocase subunit SecA (Escherichia coli (strain K12)) (UniProt P10408). Put plainly: Assay to Identify E. coli SecA ATPase Inhibitors. Conditions: 30 µM. It counts as functional.
Assay [2] concerns the target T1, Ubiquitin-activating enzyme e1, putative (Leishmania donovani (strain BPK282A1)) (UniProt E9BSI1).
T1 sequence (whole entry): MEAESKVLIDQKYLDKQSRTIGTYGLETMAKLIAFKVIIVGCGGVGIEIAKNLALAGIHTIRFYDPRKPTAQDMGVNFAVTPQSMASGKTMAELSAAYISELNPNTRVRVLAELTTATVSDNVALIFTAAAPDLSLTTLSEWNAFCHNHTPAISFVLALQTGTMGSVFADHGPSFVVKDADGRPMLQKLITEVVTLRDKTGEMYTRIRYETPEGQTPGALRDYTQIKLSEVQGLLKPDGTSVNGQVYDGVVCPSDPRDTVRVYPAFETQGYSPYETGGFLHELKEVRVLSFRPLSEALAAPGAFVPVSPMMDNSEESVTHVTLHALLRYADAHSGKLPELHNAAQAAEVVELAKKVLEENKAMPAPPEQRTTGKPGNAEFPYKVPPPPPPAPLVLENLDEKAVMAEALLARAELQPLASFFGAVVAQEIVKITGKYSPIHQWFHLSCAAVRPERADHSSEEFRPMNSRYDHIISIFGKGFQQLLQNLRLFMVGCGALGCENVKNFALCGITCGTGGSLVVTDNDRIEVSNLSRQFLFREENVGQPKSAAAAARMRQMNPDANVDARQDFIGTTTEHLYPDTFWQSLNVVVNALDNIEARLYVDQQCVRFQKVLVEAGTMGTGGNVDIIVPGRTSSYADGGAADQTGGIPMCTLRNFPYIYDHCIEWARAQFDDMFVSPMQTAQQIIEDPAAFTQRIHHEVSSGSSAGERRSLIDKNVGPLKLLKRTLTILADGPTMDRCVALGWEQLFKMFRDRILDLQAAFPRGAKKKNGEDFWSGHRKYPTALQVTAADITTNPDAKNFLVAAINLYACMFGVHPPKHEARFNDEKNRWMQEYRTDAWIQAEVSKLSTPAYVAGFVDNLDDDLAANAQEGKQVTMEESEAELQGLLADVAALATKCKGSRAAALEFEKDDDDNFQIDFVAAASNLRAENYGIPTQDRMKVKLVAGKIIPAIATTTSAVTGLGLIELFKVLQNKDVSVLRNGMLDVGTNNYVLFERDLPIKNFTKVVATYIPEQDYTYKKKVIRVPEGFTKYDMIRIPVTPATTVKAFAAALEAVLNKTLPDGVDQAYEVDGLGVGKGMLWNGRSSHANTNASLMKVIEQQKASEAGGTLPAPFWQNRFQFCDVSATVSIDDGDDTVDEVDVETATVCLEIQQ
Put plainly: Leishmania donovani Ubiquitin Activating Enzyme (LdE1). It is filed as functional. The note with it: 30 µM.

In assay [3] the target is AMP-activated protein kinase, AMPK (Homo sapiens) (UniProt P54646+O43741+P54619+Q9UGJ0+Q9Y478+Q13131+Q9UGI9). Nature of the assay: AMP-dependent Kinase enzyme assay. An in vitro enzyme assay that detects ADP turnover that is directly proportional to AMPK activity. This uses naive AMPK that is activated during the assay with MK-8722. It is filed as functional. Conditions: 30 µM.

In assay [4] the target is Sialic acid-binding Ig-like lectin 9 (Homo sapiens) (UniProt Q9Y336). Nature of the assay: Hs-Siglec9 ALPHAscreen SOP 20170721. The note with it: 10 µM. Background: Bead proximity is the source of the signal in Alpha formats.
Sequence of Sialic acid-binding Ig-like lectin 9 (Homo sapiens) (Q9Y336 whole entry): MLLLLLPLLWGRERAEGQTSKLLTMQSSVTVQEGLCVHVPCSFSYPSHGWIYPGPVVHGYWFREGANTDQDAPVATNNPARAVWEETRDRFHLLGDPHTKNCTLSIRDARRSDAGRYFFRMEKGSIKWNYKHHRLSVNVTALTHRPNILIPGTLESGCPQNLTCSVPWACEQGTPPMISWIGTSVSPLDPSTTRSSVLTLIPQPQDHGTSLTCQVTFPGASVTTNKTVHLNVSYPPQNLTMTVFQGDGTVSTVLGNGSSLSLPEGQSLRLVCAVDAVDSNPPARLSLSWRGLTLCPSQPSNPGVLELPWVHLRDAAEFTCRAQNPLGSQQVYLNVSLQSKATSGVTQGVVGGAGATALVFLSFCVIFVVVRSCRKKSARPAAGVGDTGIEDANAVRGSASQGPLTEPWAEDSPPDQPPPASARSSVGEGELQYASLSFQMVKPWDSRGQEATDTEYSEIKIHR
In assay [5] the test system is Trypanosoma cruzi. Put plainly: Trypanosoma cruzi phosphomannomutase and mannose-1-phosphate guanylyltransferase assay. It is filed as functional. Conditions: 10 µM.
The target of assay [6] is T2, Arginase-2, mitochondrial (Homo sapiens) (UniProt P78540).
T2 sequence (whole entry): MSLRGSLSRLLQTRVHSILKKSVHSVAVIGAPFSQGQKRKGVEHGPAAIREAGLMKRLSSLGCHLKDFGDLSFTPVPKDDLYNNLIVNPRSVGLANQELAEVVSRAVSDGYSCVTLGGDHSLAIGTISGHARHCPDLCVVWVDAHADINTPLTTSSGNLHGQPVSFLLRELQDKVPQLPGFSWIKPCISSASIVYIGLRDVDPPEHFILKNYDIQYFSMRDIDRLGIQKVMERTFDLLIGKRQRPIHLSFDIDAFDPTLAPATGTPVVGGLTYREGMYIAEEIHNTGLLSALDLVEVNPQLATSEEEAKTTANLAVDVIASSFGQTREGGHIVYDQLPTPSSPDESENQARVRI
Put plainly: in vitro enzyme assay to detect the production of urea directly proportional to the activity of Arginase II. Note: in the data most compounds retested in dose-response had high values. It counts as functional. Conditions: 33.3 µM.

Assay [7] addresses T3, Proteasome subunit beta (Trypanosoma cruzi) (UniProt O96673).
T3 sequence (whole entry): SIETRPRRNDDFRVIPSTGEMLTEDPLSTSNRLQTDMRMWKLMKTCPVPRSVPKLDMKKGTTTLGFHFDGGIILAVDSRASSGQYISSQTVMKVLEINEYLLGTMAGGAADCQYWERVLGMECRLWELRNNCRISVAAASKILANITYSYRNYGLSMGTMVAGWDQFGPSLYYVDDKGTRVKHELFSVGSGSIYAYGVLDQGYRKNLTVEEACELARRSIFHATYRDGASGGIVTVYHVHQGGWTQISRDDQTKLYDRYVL
Nature of the assay: Trypanosoma cruzi proteasome chymotrypsin-like activity (TcProtChymo) assay. Note: in the data most compounds retested in dose-response had high values. It counts as functional. Conditions: 9.37 µM.

Assay [8] is filed under the species Homo sapiens. Nature of the assay: To identify inhibition of the IFN signalling (Jak-Stat) pathway via expression of an eGFP reporter gene under the control of an IFN-stimulated response element (ISRE) containing MxA promoter. It counts as functional. Conditions: 30 µM. (A reporter such as luciferase makes a cellular process visible.)
The target of assay [9] is T4, Tyrosyl-tRNA synthetase, putative (Trypanosoma cruzi (strain CL Brener)) (UniProt Q4DSP6).
T4 sequence (whole entry): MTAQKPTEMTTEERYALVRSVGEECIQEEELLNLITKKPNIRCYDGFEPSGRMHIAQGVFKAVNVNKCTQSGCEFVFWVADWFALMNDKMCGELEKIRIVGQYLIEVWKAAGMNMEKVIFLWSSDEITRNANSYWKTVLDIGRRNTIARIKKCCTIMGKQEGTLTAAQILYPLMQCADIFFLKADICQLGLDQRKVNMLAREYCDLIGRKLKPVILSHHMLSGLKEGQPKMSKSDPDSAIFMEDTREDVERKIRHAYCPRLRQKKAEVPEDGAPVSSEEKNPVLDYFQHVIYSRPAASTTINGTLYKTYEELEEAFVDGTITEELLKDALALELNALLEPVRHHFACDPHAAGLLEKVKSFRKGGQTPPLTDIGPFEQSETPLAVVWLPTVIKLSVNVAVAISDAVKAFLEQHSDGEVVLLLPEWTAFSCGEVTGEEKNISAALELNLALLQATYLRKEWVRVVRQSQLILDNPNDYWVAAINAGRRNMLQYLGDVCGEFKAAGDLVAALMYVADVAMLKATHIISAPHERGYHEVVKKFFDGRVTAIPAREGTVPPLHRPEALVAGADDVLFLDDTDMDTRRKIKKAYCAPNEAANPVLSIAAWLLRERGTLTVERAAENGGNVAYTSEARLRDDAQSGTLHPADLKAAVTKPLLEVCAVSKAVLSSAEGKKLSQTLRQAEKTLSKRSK
Nature of the assay: Trypanosoma cruzi tyrosyl tRNA synthetase (TcYRS) _High Tyrosine SOP. Note: in the data most compounds retested in dose-response had high values. It is filed as functional. Conditions: 30 µM.

In assay [10] the target is T4, Tyrosyl-tRNA synthetase, putative (Trypanosoma cruzi (strain CL Brener)). Put plainly: Trypanosoma cruzi tyrosyl tRNA synthetase (TcYRS) SOP. It is filed as functional. The note with it: 30 µM.
Assay [11] deals with Chromo domain-containing protein 1 (Saccharomyces cerevisiae (strain ATCC 204508 / S288c) (Baker's yeast)) (UniProt P32657). Nature of the assay: ScCHD-1 Enzyme Inhibition Assay. Note: in the data most compounds retested in dose-response had high values. The note with it: 30 µM. It counts as functional.
Sequence of Chromo domain-containing protein 1 (Saccharomyces cerevisiae (strain ATCC 204508 / S288c) (Baker's yeast)) (P32657 whole entry, the tested form may be a part): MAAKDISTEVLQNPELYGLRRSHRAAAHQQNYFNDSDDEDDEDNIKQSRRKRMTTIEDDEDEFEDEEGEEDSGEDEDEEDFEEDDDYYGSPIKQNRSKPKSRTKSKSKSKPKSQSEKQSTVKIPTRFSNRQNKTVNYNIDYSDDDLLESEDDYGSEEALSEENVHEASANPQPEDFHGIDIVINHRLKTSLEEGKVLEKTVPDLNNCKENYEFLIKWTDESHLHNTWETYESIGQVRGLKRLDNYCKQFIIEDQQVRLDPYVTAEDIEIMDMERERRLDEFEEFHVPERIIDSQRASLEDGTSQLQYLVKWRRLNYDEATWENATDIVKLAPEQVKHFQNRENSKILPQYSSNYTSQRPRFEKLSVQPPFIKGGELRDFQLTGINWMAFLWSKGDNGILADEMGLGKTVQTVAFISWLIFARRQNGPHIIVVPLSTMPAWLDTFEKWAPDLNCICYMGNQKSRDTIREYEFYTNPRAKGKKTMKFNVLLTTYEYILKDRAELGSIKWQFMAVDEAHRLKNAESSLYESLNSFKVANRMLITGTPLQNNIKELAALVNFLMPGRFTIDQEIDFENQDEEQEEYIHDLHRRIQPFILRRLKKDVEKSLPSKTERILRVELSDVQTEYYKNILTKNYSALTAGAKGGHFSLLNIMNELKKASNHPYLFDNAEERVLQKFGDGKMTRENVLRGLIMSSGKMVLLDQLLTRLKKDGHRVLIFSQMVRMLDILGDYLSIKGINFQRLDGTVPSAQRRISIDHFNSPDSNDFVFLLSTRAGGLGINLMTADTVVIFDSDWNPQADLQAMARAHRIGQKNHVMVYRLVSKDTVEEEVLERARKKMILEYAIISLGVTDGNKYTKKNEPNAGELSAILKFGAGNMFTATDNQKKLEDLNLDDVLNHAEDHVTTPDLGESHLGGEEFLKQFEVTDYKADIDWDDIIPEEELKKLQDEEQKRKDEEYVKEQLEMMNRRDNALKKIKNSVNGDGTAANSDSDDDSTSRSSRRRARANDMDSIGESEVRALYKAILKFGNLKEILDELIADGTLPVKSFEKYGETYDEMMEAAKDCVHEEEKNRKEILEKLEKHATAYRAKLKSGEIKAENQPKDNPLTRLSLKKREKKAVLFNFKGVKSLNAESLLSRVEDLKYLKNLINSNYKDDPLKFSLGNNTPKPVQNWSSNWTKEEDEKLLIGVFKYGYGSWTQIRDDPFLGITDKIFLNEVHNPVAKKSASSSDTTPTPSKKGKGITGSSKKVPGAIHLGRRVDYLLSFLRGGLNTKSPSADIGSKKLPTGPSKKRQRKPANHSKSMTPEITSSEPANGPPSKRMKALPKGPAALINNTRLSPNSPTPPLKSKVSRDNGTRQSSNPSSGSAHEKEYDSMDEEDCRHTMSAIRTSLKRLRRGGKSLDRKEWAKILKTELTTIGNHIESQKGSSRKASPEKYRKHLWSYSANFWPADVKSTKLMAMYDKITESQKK

For some of these results: Measured potencies and affinities stand elsewhere.

Sequence of Protein translocase subunit SecA (Escherichia coli (strain K12)) (P10408 whole entry): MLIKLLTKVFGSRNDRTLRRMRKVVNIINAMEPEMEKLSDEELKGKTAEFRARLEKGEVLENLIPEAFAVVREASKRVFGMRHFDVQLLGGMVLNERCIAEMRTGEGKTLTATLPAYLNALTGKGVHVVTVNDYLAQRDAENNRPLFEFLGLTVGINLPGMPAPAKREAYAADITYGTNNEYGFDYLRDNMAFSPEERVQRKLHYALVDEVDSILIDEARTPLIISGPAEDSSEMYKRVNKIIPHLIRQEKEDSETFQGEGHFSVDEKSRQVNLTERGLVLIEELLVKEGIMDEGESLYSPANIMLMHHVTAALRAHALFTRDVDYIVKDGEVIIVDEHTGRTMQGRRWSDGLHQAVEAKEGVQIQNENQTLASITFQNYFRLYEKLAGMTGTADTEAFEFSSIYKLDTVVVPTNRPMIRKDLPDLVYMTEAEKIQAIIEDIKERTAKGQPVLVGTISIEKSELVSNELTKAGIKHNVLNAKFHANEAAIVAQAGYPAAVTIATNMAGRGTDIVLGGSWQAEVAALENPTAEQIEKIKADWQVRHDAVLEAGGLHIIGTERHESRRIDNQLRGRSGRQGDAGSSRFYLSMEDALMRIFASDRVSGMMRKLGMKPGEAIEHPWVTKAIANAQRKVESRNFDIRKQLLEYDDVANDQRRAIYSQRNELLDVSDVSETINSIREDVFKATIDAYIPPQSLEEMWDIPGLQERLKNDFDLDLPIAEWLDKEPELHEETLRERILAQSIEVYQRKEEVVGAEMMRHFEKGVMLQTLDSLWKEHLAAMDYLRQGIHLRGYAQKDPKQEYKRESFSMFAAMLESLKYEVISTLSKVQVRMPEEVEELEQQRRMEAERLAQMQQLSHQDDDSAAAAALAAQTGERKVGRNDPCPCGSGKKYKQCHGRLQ

As to `O=C(CCCc1cn[nH]c1)N1CCOCC(O)C1` (stereo unspecified), the Percent Effect in assay [1] is -5.63%; in assay [2] it was 0%; in [3], -4.88%; in assay [4], -7.04%; in assay [5], 0%; in assay [6], -0.455%. Besides, the Percent Effect in assay [7] was 5.86%; in [8] it was -11.9%; in [9] it was 5.38%; in [10], 10%; in assay [11] it was -3.63%.

With `Cc1cc(C(F)(F)F)c2c(C3CCN(S(=O)(=O)N(C)C)CC3)noc2n1`, the Percent Effect is -2.53% in [1]; 12.2% in assay [2]; 6.65% in assay [3]; 11.8% in [4]; -0.395% in assay [5]; 1.62% in assay [6]. Further, the Percent Effect was 6.55% in assay [7]; 3.27% in assay [8]; 6.45% in assay [9]; 16.9% in [10]; -15.2% in assay [11].

Regarding `COCCN1CCC(NCc2cccnc2)C1` (stereo unspecified), the Percent Effect was -5.87% in assay [1]; -2.6% in assay [2]; -0.869% in assay [3]; -1.42% in assay [4]; -5.06% in assay [5]; 2.49% in assay [6]. Moreover, the Percent Effect in [7] is 5.74%; in assay [8], 16.6%; in assay [9] it was 1.94%; in [10], -4.88%; in assay [11], -3.65%.

With `O=c1c2cnc(N3CCCCC3)nc2ccn1-c1ccccc1`, the Percent Effect is -4.04% in assay [1]; 9.33% in assay [2]; -3.82% in [3]; -5.64% in assay [4]; 4.71% in assay [5]; -7.22% in [6]. The Percent Effect is 15% in [7]; 8.11% in assay [8]; 2.12% in [9]; 10.3% in [10]; -8.21% in assay [11].

As to `O=C(C1CC1)N1CCC(c2nc(O)c3c(n2)CCN(C2CCCC2)C3)C1` (stereo unspecified), the Percent Effect in [1] was -5.51%; in assay [2], 13.3%; in [3] it was 6.57%; in assay [4], -6.26%; in assay [5], -4.33%; in assay [6], 1.17%. Also, the Percent Effect in [7] was 5.55%; in assay [8] it was 11.8%; in [9], 1.06%; in assay [10], 6.41%; in assay [11], -7.54%.

Turning to `Cc1nn(C)c(C)c1C1CCCN1CC(=O)NC(C1CC1)C1CC1` (stereo unspecified), the Percent Effect in assay [1] is -3.47%; in assay [2], 10.8%; in [3], -8.63%; in assay [4] it was 11.2%; in assay [5], 4.25%; in [6] it was -4.01%. In addition, the Percent Effect in [7] was -3.06%; in assay [8], 4.1%; in [9] it was 5.42%; in assay [10], 11.1%; in assay [11] it was -9.75%.

As for `CCc1ncc(C(=O)N2CCCCC2Cn2cccn2)s1` (stereo unspecified), the Percent Effect in assay [1] is -0.823%; in assay [2], 0%; in assay [3], 2.6%; in assay [4], -4.33%; in assay [5], -3.44%; in assay [6] it was 1.66%. In addition, the Percent Effect was -4.13% in [7]; 7.71% in [8]; 2.97% in [9]; -23.2% in [10]; 10.1% in assay [11].

Turning to `O=C(NCCNc1ncccn1)N1CCSCC1`, the Percent Effect in assay [1] was -0.808%; in assay [2], 13.5%; in assay [3], -7.4%; in [4], 9.38%; in assay [5] it was 3.87%; in assay [6] it was -5.21%. Further, the Percent Effect in assay [7] is 7.39%; in assay [8] it was 11.3%; in assay [9], 5.42%; in [10], 16.1%; in [11], -9.99%.

Consider `Cn1nc(C2CCN(C(=O)Cc3cccc(F)c3)CC2)c2cccnc21`, for which the Percent Effect was -2.77% in assay [1]; -6.76% in assay [2]; 12.2% in assay [3]; 3.61% in assay [4]; 4.35% in assay [5]; -0.232% in assay [6]. Further, the Percent Effect is 6.71% in [7]; 14.9% in assay [8]; 1.07% in assay [9]; 6.49% in assay [10]; -3.75% in [11].

Turning to `Cc1ccc(N2CCCC(NCc3ccncc3)C2)nn1` (stereo unspecified), the Percent Effect in assay [1] is -2.1%; in assay [2], 11.4%; in assay [3] it was -4.43%; in assay [4], -7.21%; in assay [5], 0.718%; in assay [6], -3.23%. Further, the Percent Effect in assay [7] is 26.8%; in assay [8] it was -2.46%; in [9], 0%; in [10], 2.53%; in assay [11], -31.9%.

In the case of `Cc1ccc(OCC(=O)NS(=O)(=O)c2cccnc2)cc1C`, the Percent Effect is 0.796% in [1]; 15.8% in assay [2]; 3.98% in assay [3]; -2.26% in assay [4]; -7.52% in assay [5]; -3.45% in assay [6]. Also, the Percent Effect in assay [7] was 17.4%; in [8], 29.1%; in assay [9] it was -1.47%; in assay [10] it was 4.88%; in [11], -9.25%.
